We go through 40 sequences from the supplement of paper PMC10681739.

For this experiment, the target named is T1, ETS1 (UniProt P14921).
T1 sequence: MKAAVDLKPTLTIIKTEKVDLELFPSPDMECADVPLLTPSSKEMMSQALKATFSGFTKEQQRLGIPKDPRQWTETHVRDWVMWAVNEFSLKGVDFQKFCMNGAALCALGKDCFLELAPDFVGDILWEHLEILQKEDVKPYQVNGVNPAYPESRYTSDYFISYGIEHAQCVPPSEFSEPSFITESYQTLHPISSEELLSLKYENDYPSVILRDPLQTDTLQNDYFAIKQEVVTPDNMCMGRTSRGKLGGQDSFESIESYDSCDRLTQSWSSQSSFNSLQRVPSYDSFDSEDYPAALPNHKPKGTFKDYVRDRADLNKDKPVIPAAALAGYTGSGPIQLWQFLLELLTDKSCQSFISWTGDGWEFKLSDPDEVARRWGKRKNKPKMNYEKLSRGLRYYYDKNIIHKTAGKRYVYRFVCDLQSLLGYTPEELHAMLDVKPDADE
The experiment in a line: ETS1 binding intensity (PBM fluorescence), ETS1 alone (arbitrary fluorescence units); higher = stronger binding. The note with it: ETS1 concentration 1 nM; RUNX1 concentration 0 nM. Here is the method: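 Cooperative genomic-context PBM: 36-bp genomic probes with neighbouring ETS1 and RUNX1 sites, double-stranded on Agilent 4x180k arrays. Full-length recombinant human ETS1 (1 nM) was incubated alone or with RUNX1 (25 nM) and detected with anti-ETS1 antibody plus Alexa488 secondary. Value is the median fluorescence intensity over 4 replicate spots; the ETS1+RUNX1 data were normalised to the ETS1-only data using probes without RUNX1 sites. The 36-bp variable region sits on the array probe with constant linker/primer flanks that are not printed.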
For ACTAGAAGCGGAAGTAGTTGTGGGCGCCTTTGCAAC, the ETS1 binding intensity was 5720.

CAGATTCAAGGAAGTGGTGGTGGTTTGGTGTCGTTG had an ETS1 binding intensity of 738.

For the sequence CAACACAGGATGTGCAGTATTATACCGCAAAGCACT, the ETS1 binding intensity amounted to 1710.

As to GCAGAAACAGGAAGAGACAGGGCTGACCGCAGCAGG, the ETS1 binding intensity stood at 1290.

As for TCAGTGCACTCGGATGTTGGCCGCAGTTGGGGTTAT, the ETS1 binding intensity came to 453.

For GGCCAACGAGAGCGCTTCCGGCCGCAGCCACGGCGG, the ETS1 binding intensity was found to be 1950.

Regarding CAGCTAGCCGGAAGAAGCTGCGGCGACAGCGTCCTG, the ETS1 binding intensity is 1690.

GAGGCCGAAAGGAAGTTTGAGGTTAAGCACAAGATG returned an ETS1 binding intensity of 975.

In turn, AACCCACCGGATGGAAGCTGCCACTCAGCCGCAGGA registered an ETS1 binding intensity of 1100.

Regarding GCTGATAGAACAGGATGTGGTAAAGAAGCAGGCCAA, the ETS1 binding intensity amounted to 5330.

With ATCTTCAGGAAGCGGTATCAACCTGAAAACCACCAC, the ETS1 binding intensity came to 561.

Sequence GCACCGTACCCGGAACTGCTCCCTCCCGCAGGCGCA showed an ETS1 binding intensity of 539.

In turn, CTAACAGCAGGAAGTGCTTGGTGGTTTAGCACCTCA had an ETS1 binding intensity of 2990.

With TATGTCTGACTTCCGCTCGTGGTTTCCATCTTAGCC, the ETS1 binding intensity was found to be 2870.

Sequence GCTGCAAGGCGGAAGCAGCGCGGTCGGACGGGCATG registered an ETS1 binding intensity of 1650.

As to GAGGAAAAAGGAAACAGAAACTCCGCAACTTGCGCC, the ETS1 binding intensity is 503.

Sequence GCCCAGGGCGGCCGGAAGTTTGCGGGGCGGGGCGGA had an ETS1 binding intensity of 8880.

Sequence TAAGGATGTGTGGCTTCCAGATCAAAAACCGCAAAA had an ETS1 binding intensity of 516.

TGGCTGTCACTTCCTGTCCCACTGTGGTTCCTGGGA had an ETS1 binding intensity of 4940.

AGATGCAAACACAGGAAACTTGTGGTCTATGCTGCT: the ETS1 binding intensity came out at 1800.

On to GCTGGGGCAGGAAGCTTCTAGGCCACAGACAGGACG, for which the ETS1 binding intensity turned out to be 1190.

CTCACAACTCGCGTCCGGCGGAGACCACAATTCCCG displayed an ETS1 binding intensity of 412.

For CCGCCGACACACTTCCGGCGGCCACCACAGGGTATT, the ETS1 binding intensity was 3140.

The sequence CTGACAGTTACTTCCTGTCTTTGTGGGCGATTGTGA registered an ETS1 binding intensity of 3170.

In turn, TGGATGGCAAGCAACGGAAACCGCAAACAGGGCTGT showed an ETS1 binding intensity of 1700.

In turn, TGGCTTGAGCTCAGGAAGTTGTGGCTGCAGTAAGCT gave an ETS1 binding intensity of 1470.

GAAAGACAGGATGTGGGATAGATCTCAACCACCTTT gave an ETS1 binding intensity of 2590.

With GAAGCCCAACAGGATGCCGAGTAACCACCCACTGAA, the ETS1 binding intensity turned out to be 1040.

For the sequence CATGGGGAGGAGGAAGTGGTGGCGGCCGCAGGCCAG, the ETS1 binding intensity came out at 1040.

In turn, AACAAACCGGATGGGGTTCCCACCCGCAATCTTGTC displayed an ETS1 binding intensity of 1700.

Sequence CTGTCTGCTTCCCGTGGCCAGCCCTGACCGCGGCCC registered an ETS1 binding intensity of 351.

Take AGGTACTCACCATTCCGGCGGTTGCTACTGTCACTG: the ETS1 binding intensity stood at 459.

Consider GTCTTGTACCCTAGAGGATGTGGTAGCCCTAAATAA, for which the ETS1 binding intensity came to 1060.

TGAATATTCTTCCGCACGTACCCACATGGCTCACTT gave an ETS1 binding intensity of 486.

The sequence CTCTCTGGGCGGAAGGAACGCGGTCACCCTGAGAAA gave an ETS1 binding intensity of 547.

Sequence CGGGGATGGGATTTCCGGTGGTTTTTCTTCACTTTC yielded an ETS1 binding intensity of 4490.

Sequence GAATGACAGGAAGATGATTAGTGATAGTGGGTTTGG displayed an ETS1 binding intensity of 740.

The sequence GAACCTGGGAGGCGGAAGTTGCGGTTAGCCGAGATC had an ETS1 binding intensity of 6030.

GCCCCAGCGTTTCCTCTTACCCACAATGCCCCGCCC: the ETS1 binding intensity was 794.

For the sequence ACACCGGAAGCCCAACAGCATGCCGAGTAACCACCC, the ETS1 binding intensity was found to be 1120.
